ChEMBL document CHEMBL3433997, “St. Jude Leishmania screening dataset” (2016)
“And” between values parts separate entries of the source, which are not always exact repeats. Equal entries are not always repeated.

Columns and labels:
Assay type in all cases: functional
[1] = target: Solute carrier family 2, facilitated glucose transporter member 1 (Homo sapiens) (UniProt P11166); assay: ST_JUDE_LEISH: Cytotoxicity at 2uM final concentration against transgenic Leishmania Mexicana promastigotes LmGLUT1 that are glucose transport deficient and complemented with the human glucose transporter GLUT1. Activity is measured by DNA content using SYBR green in vitro
[2] = target: Hexose transporter 1 (Plasmodium falciparum) (UniProt O97467); assay: ST_JUDE_LEISH: Cytotoxicity at 2uM final concentration against transgenic Leishmania Mexicana promastigotes LmPfHT that are glucose transport deficient and complemented with the Plasmodium falciparum hexose transporter. Activity is measured by DNA content using SYBR green in vitro
[3] = target: Glucose transporter (Leishmania mexicana) (UniProt O61059); assay: ST_JUDE_LEISH: Cytotoxicity at 2uM final concentration against transgenic Leishmania Mexicana promastigotes LmGT2 that are glucose transport deficient and complemented with the L. Mexicana glucose transporter 2. Activity is measured by DNA content using SYBR green in vitro

Solute carrier family 2, facilitated glucose transporter member 1 (Homo sapiens), sequence (P11166 whole entry): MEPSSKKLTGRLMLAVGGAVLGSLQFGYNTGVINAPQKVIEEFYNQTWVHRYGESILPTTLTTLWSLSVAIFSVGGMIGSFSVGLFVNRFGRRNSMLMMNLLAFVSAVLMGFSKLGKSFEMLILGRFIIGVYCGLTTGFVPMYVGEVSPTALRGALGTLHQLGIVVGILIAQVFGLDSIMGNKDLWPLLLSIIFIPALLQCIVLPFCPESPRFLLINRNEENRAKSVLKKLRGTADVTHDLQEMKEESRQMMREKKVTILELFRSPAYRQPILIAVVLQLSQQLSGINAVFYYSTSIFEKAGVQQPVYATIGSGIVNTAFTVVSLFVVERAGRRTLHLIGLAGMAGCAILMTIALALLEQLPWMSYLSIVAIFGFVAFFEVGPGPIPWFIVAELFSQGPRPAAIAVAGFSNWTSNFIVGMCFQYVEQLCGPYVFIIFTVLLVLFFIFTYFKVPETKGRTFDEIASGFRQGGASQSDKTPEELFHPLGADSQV

How did the inhibition [1] turn out when `CNCC(O)c1cc(Cl)c(Cl)cc1C` (centres undefined) was run?
Its inhibition is 1.72%.

And the inhibition [2]?
The inhibition was 0.44%.

And the inhibition [3]?
Its inhibition is -1.56%.

Which results are given for `O=c1c2ccccc2nc(/C=C/c2ccc([N+](=O)[O-])cc2)n1-c1ccccn1`?
inhibition [1]: 10.9%; inhibition [2]: 11%; inhibition [3]: 6.71%

How did the inhibition [1] turn out when `CCCc1cc([C@@H](O)[C@@H]2C[C@@H]3CCN2C[C@@H]3CC)c2ccccc2n1` was run?
Its inhibition is -0.67%.

What about the inhibition [2] of the same compound?
Its inhibition is 3.99%.

And the inhibition [3]?
Its inhibition is 0.11%.

How did the inhibition [1] turn out when `CCCCCc1cc(O)c2c(c1)OC(C)(C)c1ccncc1-2` was run?
Its inhibition is 0.55%.

What about the inhibition [2] of the same compound?
The inhibition was 0.66%.

What about the inhibition [3] of the same compound?
The inhibition was 3.5%.

`CC(Cc1ccc(C2=CCNCC2)cc1)NCC(O)c1cccc(C(F)(F)F)c1` (centres undefined) was tested. Which inhibition [1] did it give?
Its inhibition is -2.15%.

And the inhibition [2]?
Its inhibition is -1.67%.

What about the inhibition [3] of the same compound?
Its inhibition is -0.93%.

`CC(C)CCNC(=O)c1cc(C(=O)c2cc(F)ccc2O)cn(CCC(C)C)c1=O` was tested. Which inhibition [1] did it give?
Its inhibition is 3.21%.

And the inhibition [2]?
The inhibition was 2.53%.

What about the inhibition [3] of the same compound?
Its inhibition is 6.46%.

Which results are given for `CS(=O)(=O)Nc1ccc2c(C3CCN(CC4CCN(C(=O)/C=C/c5ccc(Cl)c(Cl)c5)CC4)CC3)c[nH]c2c1`?
inhibition [1]: -0.41%; inhibition [2]: 0.85%; inhibition [3]: -2.09%

How did the inhibition [1] turn out when `O=C1c2ccccc2CCC1CCN1CC=C(c2c[nH]c3ccccc23)CC1` (centres undefined) was run?
Its inhibition is 2.89%.

And the inhibition [2]?
The inhibition was 3.52%.

And the inhibition [3]?
Its inhibition is 3.16%.

How did the inhibition [1] turn out when `S=C(Nc1ccc2c(c1)OCCO2)NC1CCC(CN2CCC(c3c[nH]c4ccccc34)CC2)CC1` (centres undefined) was run?
The inhibition was 0.68% and -2.92%.

And the inhibition [2]?
The inhibition was -3.08% and -1.27%.

What about the inhibition [3] of the same compound?
Its inhibition is 4.46% and -3.36%.

How did the inhibition [1] turn out when `CC[C@H]1CN2CC[C@H]1C[C@H]2[C@H](O)c1ccnc2ccc(C#N)cc12` was run?
Its inhibition is 0.59%.

And the inhibition [2]?
The inhibition was 1.86%.

What about the inhibition [3] of the same compound?
Its inhibition is 2.19%.

With `O=C(NC1CCC(CN2CCC(c3c[nH]c4ccccc34)CC2)CC1)c1cc2ccccc2s1` (centres undefined) as the compound, how does the inhibition [1] read?
Its inhibition is -1.97% and 2.46%.

And the inhibition [2]?
The inhibition was 0.46% and 1.62%.

What about the inhibition [3] of the same compound?
Its inhibition is -5.56% and 1.62%.

Which results are given for `Cc1cccc(C(=O)Nc2ccnc(N(C)C3CCN(Cc4cccc(O)c4)CC3)c2)c1`?
inhibition [1]: 3.06%; inhibition [2]: 1.84%; inhibition [3]: 3.85%

What does the source list for `Cc1nc2ccccc2n1C1CC2CCC(C1)N2Cc1nccn1-c1ccccc1` (centres undefined)?
inhibition [1]: 0.86%; inhibition [2]: 3.24%; inhibition [3]: 2.15%

Which results are given for `CC[C@H]1CN2CC[C@@H]1C[C@H]2[C@H](O)c1cc(N2CCOCC2)nc2ccc(OC)cc12`?
inhibition [1]: -1.11%; inhibition [2]: -1.44%; inhibition [3]: -2.42%

For `O=C1NCN(c2ccc(O)cc2)C12CCN(CCCC(c1ccc(F)cc1)c1ccc(F)cc1)CC2`, which inhibition [1] is on record?
The inhibition was 3.87%.

And the inhibition [2]?
Its inhibition is 3.34%.

What about the inhibition [3] of the same compound?
The inhibition was 3.43%.

Which inhibition [1] does the source give for `CCCCCc1cc(O)c2c3c(c(=O)oc2c1)CN(C)CC3` here?
Its inhibition is 2.93%.

And the inhibition [2]?
Its inhibition is 2.18%.

What about the inhibition [3] of the same compound?
Its inhibition is 1.87%.

With `C#CCN1CCC2=C(C1)c1c(O)cc(C(C)C(C)CCc3ccc(F)cc3)cc1OC2(C)C` (centres undefined) as the compound, how does the inhibition [1] read?
The inhibition was 0.45%.

What about the inhibition [2] of the same compound?
Its inhibition is -1.07%.

And the inhibition [3]?
Its inhibition is -1.42%.

Which inhibition [1] does the source give for `COC(=O)/C=C/c1ccc(CC(C)NCC(O)c2cccc(C(F)(F)F)c2)cc1` (centres undefined) here?
Its inhibition is 0.9% and -0.04%.

And the inhibition [2]?
Its inhibition is -2.11% and 0.7%.

And the inhibition [3]?
Its inhibition is -1.59% and -0.73%.

`CCCCCC(C)C(C)c1cc(O)c2c(c1)OC1(C(C)C)CC(O)C(C)C2C1` (centres undefined) was tested. Which inhibition [1] did it give?
The inhibition was 5.93%.

And the inhibition [2]?
The inhibition was 5.5%.

What about the inhibition [3] of the same compound?
Its inhibition is 6.4%.

`CC(=O)C1(c2ccccc2)CCN(CCC2(c3ccc(Cl)c(Cl)c3)CN(C(=O)Nc3cccc(C(F)(F)F)c3)CCO2)CC1` (centres undefined) was tested. Which inhibition [1] did it give?
Its inhibition is 7.51%.

And the inhibition [2]?
The inhibition was 4.19%.

And the inhibition [3]?
The inhibition was 3.14%.

Which results are given for `Cc1csc(-c2ccc3[nH]cc(C4=CCN(C)CC4)c3c2)n1`?
inhibition [1]: 7.46%; inhibition [2]: 9.43%; inhibition [3]: 6.12%

For `O=C(Nc1ccc(Oc2ccccc2)cc1)NC1CCC(CN2CCC(c3c[nH]c4ccccc34)CC2)CC1` (centres undefined), which inhibition [1] is on record?
Its inhibition is 1.21%.

What about the inhibition [2] of the same compound?
The inhibition was 0.51%.

What about the inhibition [3] of the same compound?
Its inhibition is -0.05%.

What does the source list for `Cc1ccc(CC(C)NCC(O)c2cccc(C#N)c2)cc1` (centres undefined)?
inhibition [1]: 9.34%; inhibition [2]: 13.4%; inhibition [3]: 9.79%

What does the source list for `O=C1Nc2cccc3c2C1(CCCCN1CC=C(c2c[nH]c4ncccc24)CC1)CCC3` (centres undefined)?
inhibition [1]: 5.83%; inhibition [2]: 4.08%; inhibition [3]: 3.96%

With `COc1ccc(CC(C)NCC(O)c2ccc(Cl)c(Cl)c2)cc1` (centres undefined) as the compound, how does the inhibition [1] read?
Its inhibition is 0.41%.

And the inhibition [2]?
The inhibition was -0.07%.

What about the inhibition [3] of the same compound?
The inhibition was -2.6%.

Which inhibition [1] does the source give for `Oc1ccc(Cl)cc1CN1CCC(CCOC(c2ccccc2)c2ccc(Cl)cc2)CC1` (centres undefined) here?
The inhibition was 46.7%.

What about the inhibition [2] of the same compound?
The inhibition was 25.3%.

And the inhibition [3]?
The inhibition was 5.18%.

`CN1CC=C(C=Cc2c[nH]c3ccccc23)CC1` was tested. Which inhibition [1] did it give?
Its inhibition is 0.96%.

What about the inhibition [2] of the same compound?
The inhibition was 2.14%.

What about the inhibition [3] of the same compound?
Its inhibition is 3.25%.

How did the inhibition [1] turn out when `CC(C)CNCc1cccc(-c2ccc(CN(C(=O)c3cccs3)C3CCN(Cc4ccccc4)CC3)cc2)c1` was run?
Its inhibition is 2.62%.

What about the inhibition [2] of the same compound?
The inhibition was 4.53%.

What about the inhibition [3] of the same compound?
Its inhibition is 6.86%.

What does the source list for `CC(Cc1ccc(OCc2ccccc2)cc1)NCC(O)c1cccc(Cl)c1` (centres undefined)?
inhibition [1]: 5.48%; inhibition [2]: 3.61%; inhibition [3]: 4.23%

For `O=C(/C=C/c1ccc(Cl)c(Cl)c1)Nc1cccc(CN2CCC(c3c[nH]c4ccc(O)cc34)CC2)c1`, which inhibition [1] is on record?
The inhibition was 0.9%.

And the inhibition [2]?
The inhibition was 1.55%.

What about the inhibition [3] of the same compound?
The inhibition was -0.7%.

With `Cc1cc(C2CCCCN2C)ccc1-c1ccc(C(=O)N2CCc3cc4c(cc32)C2(CCN(C)CC2)CO4)cc1` (centres undefined) as the compound, how does the inhibition [1] read?
Its inhibition is 3.41%.

What about the inhibition [2] of the same compound?
The inhibition was 0.31%.

And the inhibition [3]?
The inhibition was 1.11%.

What does the source list for `Cn1nc(-c2ccc(S(=O)(=O)N3CCC(CN4CCC(c5c[nH]c6ccccc56)CC4)CC3)s2)cc1C(F)(F)F`?
inhibition [1]: 0.1%; inhibition [2]: 2.15%; inhibition [3]: -1.24%

Which inhibition [1] does the source give for `CCCCCCCSc1ccc(CC(C)NCC(O)c2cccc(Cl)c2)cc1` (centres undefined) here?
Its inhibition is 4.14%.

And the inhibition [2]?
Its inhibition is 4.49%.

And the inhibition [3]?
Its inhibition is 4.37%.
